# Screening data deposited in PubChem by Broad Institute.
# CFTR F508del cor: CFTR F508del correction in bronchial cells. actives 0.36% (n = 350,000). activity (quench increase), % at 7.58 µM. CFBE cells, YFP halide quenching; stimulated with forskolin plus potentiator P3; % fluorescence drop versus neutral controls;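 active = mean added fluorescence quench of at least 8% versus neutral control, with both replicates also reaching 8%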;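 also: cells transiently co-express mutant CFTR-F508del with the halide-sensitive YFP; corrector assay measuring rescue of mutant channel to the surface after 24 h compound exposure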
# FGF22 binding: FGF22 (human) thermal shift binding; Q9HCT0; recombinant FGF22 thermal shift, SYPRO orange fluorescence; percent of sucrose octasulfate shift, DMSO zero; activity (Tm shift, normalised), % at 9.99 µM; actives 1.5% (n = 340,000); AID 651658;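 active = mean Tm shift, scaled 0 neutral to 100 positive control, at about 1.3% or above, every replicate too, limit read from the data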
# Target sequence (Q9HCT0 whole entry, looked up): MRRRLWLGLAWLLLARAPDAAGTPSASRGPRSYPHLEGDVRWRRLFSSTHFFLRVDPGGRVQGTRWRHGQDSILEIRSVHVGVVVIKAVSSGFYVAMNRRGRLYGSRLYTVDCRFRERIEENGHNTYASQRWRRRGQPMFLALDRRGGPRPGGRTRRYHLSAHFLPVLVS
# Vif imaging: HIV Vif inhibition; HEK293T cells, Vif self-association by quenched fluorescence, imaging, 24 h; inhibition, % at 7.49 µM; actives 0.35% (n = 340,000); AID 602346; in the data active = inhibition above about 50%, passing the limit was not always enough
# An asterisk follows results filed as active; . = no result shown. Most compounds without a hit are left out; they make up all but 1.7% or so of the library.
SMILES,CFTR F508del cor,FGF22 binding,Vif imaging
N#Cc1cccnc1Nc1ccc(Cl)cc1,0.4,43.3*,-2.7
O=C(C[C@H]1CC[C@H](NC(=O)c2ccc3c(c2)OCO3)[C@@H](CO)O1)NC1Cc2ccccc2C1,1.5,0.0,.
CC(C)(C)c1cc(CCC(=O)NCc2ccncc2)cc(C(C)(C)C)c1O,.,.,3.1
Cc1cccc(OCCNC(=O)c2ccc(Cl)c(S(=O)(=O)NCc3cccnc3)c2)c1,14.3*,0.0,-1.6
C[C@H](CO)N1C[C@H](C)[C@@H](CN(C)Cc2ccccc2)Oc2ncc(C#Cc3cccnc3)cc2C1=O,1.6,0.0,.
COc1ccc(S(=O)(=O)CCC(=O)N2CCN(c3ccccc3F)CC2)cc1,3.9,44.1*,-0.9
CCOc1ccc2nc(N/C(N)=N/C(=S)Nc3ccc(OC)cc3)nc(C)c2c1,4.5,-0.1,-8.8
O=S1(=O)c2ccc(Br)cc2N2CCC[C@H]2CN1Cc1ccccc1,9.5*,0.2,4.6
COc1cc(-c2nc3n(n2)C(c2ccncc2)C2=C(CCCC2=O)N3)cc(OC)c1OC (stereo not drawn),-1.9,44.0*,29.7
Cc1noc(C)c1S(=O)(=O)N(C)C[C@@H]1OCCCC[C@@H](C)Oc2ccc(NS(C)(=O)=O)cc2C(=O)N([C@H](C)CO)C[C@@H]1C,-3.6,-0.3,.
CCC(=O)NC(c1ccc(Cl)cc1Cl)c1ccc2cccnc2c1O (stereo not drawn),0.6,-0.2,24.2
Cc1ccc(S(=O)(=O)N(C)C[C@H]2OCCCC[C@H](C)Oc3ccc(NS(=O)(=O)c4cn(C)cn4)cc3C(=O)N([C@H](C)CO)C[C@H]2C)cc1,1.6,-0.3,.
COc1ccc(Cc2nnc(Nc3ccccc3)s2)cc1Br,0.7,0.3,107.3*
O=C(O)c1ccc(/C=C/C(=O)c2ccc3c(c2)OCCCO3)cc1,-2.1,-0.1,-9.1
COc1cccc(-c2csc(N3CCN(C(=O)Nc4ccc(F)cc4)CC3)n2)c1,.,.,-2.3
CCN(CCn1cccn1)C(=O)CCc1nnc(CCc2ccccc2OC)o1,3.8,43.8*,-4.7
N#C/C(=C/C=C/c1ccccc1)C(=O)Nc1ccccc1,-1.4,0.2,-4.9
Cc1ccccc1OCC(=O)Nc1nc2ccccc2[nH]1,0.8,43.0*,2.1
CN(C)CCCN(Cc1cc2cc3c(cc2[nH]c1=O)OCO3)C(=S)Nc1cccc(Cl)c1,1.4,0.4,2.5
CCS(=O)(=O)c1ccc(O)c(NC(=O)COc2ccc(OC)cc2)c1,.,.,-4.3
CN1[C@H](CO)[C@@H]2c3ccccc3N(C(=O)Nc3ccccc3F)C[C@@H]21,-3.1,0.0,.
COc1ccc(CN(C(=O)c2snc(C(N)=O)c2N)C(C(=O)NC2CCCC2)c2ccc(OC)cc2)cc1 (stereo not drawn),0.1,-0.4,-1.0
COC(=O)CNC(c1ccccc1)c1cc(Cl)ccc1NC(=O)c1cccc(Cl)c1 (stereo not drawn),4.8,0.4,-18.3
C[C@@H]1CCCCO[C@H](CN(C)C(=O)Cc2ccccc2)[C@@H](C)CN([C@@H](C)CO)C(=O)c2cc(NC(=O)NC3CCCCC3)ccc2O1,3.2,-0.2,.
C[C@H](NC(=O)C[C@@H]1C[C@@H]2c3cc(NC(=O)NC4CCCCC4)ccc3O[C@@H]2[C@H](CO)O1)c1ccccc1,-2.5,-0.1,.
SMILES,CFTR F508del cor,FGF22 binding,Vif imaging
C[C@@H]1CCCCO[C@@H](CN(C)S(=O)(=O)c2ccccc2)[C@H](C)CN([C@@H](C)CO)C(=O)c2cc(NC(=O)Nc3ccccc3)ccc2O1,-1.0,2.0*,.
Cc1cc2c(cc1S(=O)(=O)N1CCN(c3ccccc3)CC1)OCCN2C,-5.3,-0.2,.
C[C@H]1CCCCO[C@H](CN(C)S(=O)(=O)c2ccccc2)[C@@H](C)CN([C@@H](C)CO)C(=O)c2cc(NC(=O)CCC(F)(F)F)ccc2O1,-2.5,0.4,.
CC(=O)C1CCC2C3CC(O)C4=CC(=O)CCC4(C)C3C(=O)CC12C (stereo not drawn),3.9,0.9,8.9
O=C(Nc1cccc(-c2cn3cccnc3n2)c1)c1ccco1,-0.6,0.2,-2.0
CC(=O)NC(c1ccc(Cl)cc1)c1ccc2cccnc2c1O (stereo not drawn),11.7*,-0.2,-4.3
CCCC(=O)NC(c1ccccc1Cl)c1ccc2cccnc2c1O (stereo not drawn),5.8,0.0,-9.0
CCOCc1nnc(NC(=O)c2cc(C(=O)OC)cc([N+](=O)[O-])c2)s1,-0.9,43.2*,0.5
Cc1sc(NC(=S)NC(=O)CCc2ccccc2)c(C(N)=O)c1C,12.2*,0.1,125.1*
Cc1noc(C)c1S(=O)(=O)N(C)C[C@@H]1OCCCC[C@H](C)Oc2ccc(NC(=O)CCCN(C)C)cc2C(=O)N([C@H](C)CO)C[C@H]1C,-3.0,0.0,.
O=C(c1ccccc1NS(=O)(=O)c1cccc2cccnc12)N1CCOCC1,1.1,43.4*,28.2
Cc1ccccc1OCc1csc(N)n1,-2.3,43.0*,-5.2
Cc1cc(=O)c2ccccc2n1CC(=O)NCc1ccccc1,.,.,-2.7
COc1ccc(N(C)S(=O)(=O)c2ccc(C)cc2)c([N+](=O)[O-])c1,-0.7,0.1,-0.1
Cc1cc(C)n(CCNC(=O)c2cc(COc3c(F)cccc3F)on2)n1,0.0,0.1,51.5*
CNC(=O)C[C@H]1CC[C@@H]2[C@@H](COc3ccc(NC(=O)Nc4ccc(F)c(F)c4)cc3C(=O)N2C)O1,-3.1,0.0,.
C[C@H]1CCCCO[C@H](CN(C)S(=O)(=O)c2cccs2)[C@@H](C)CN([C@@H](C)CO)C(=O)c2cc(NS(=O)(=O)c3cccs3)ccc2O1,0.8,-0.3,.
COc1ccc(-c2cc(N)n(S(=O)(=O)c3c(F)c(F)c(F)c(F)c3F)n2)cc1OC,1.9,0.5,59.1*
O=C(O)c1cccc(NC(=O)c2cccc(S(=O)(=O)Nc3cccc([N+](=O)[O-])c3)c2)c1,3.3,.,-1.5
CCc1nc2c(nnn2Cc2ccc(F)cc2)c(=O)[nH]1,.,.,5.4
C[C@H](O)C#Cc1ccc2c(c1)O[C@@H](CN(C)CC1CCCC1)[C@H](C)CN([C@H](C)CO)S2(=O)=O,-6.4,-0.3,.
O=C(NC(=S)N1CCN(C/C=C/c2ccccc2)CC1)c1cccnc1,-1.9,-0.1,1.4
O=C(C[C@H]1CC[C@@H]2[C@H](COC[C@@H](O)CN2C(=O)Nc2ccccc2)O1)NCc1ccccc1F,-2.2,0.1,.
CO[C@@H]1CN(C)C(=O)c2cc(NS(C)(=O)=O)ccc2OC[C@H](C)NC[C@@H]1C,-0.5,.,.
Cc1ccc(S(=O)(=O)N(C)C[C@@H]2OCCCC[C@@H](C)Oc3ccc(NC(=O)CCCN(C)C)cc3C(=O)N([C@H](C)CO)C[C@@H]2C)cc1,-0.3,-0.4,.
C[C@H](CO)N1C[C@H](C)[C@H](CN(C)Cc2ccc3c(c2)OCO3)Oc2ccc(NS(=O)(=O)c3ccccc3)cc2C1=O,1.9,-0.2,.
O=C(c1cccs1)C1CCCN(Cc2nc(Cc3ccccc3F)no2)C1 (stereo not drawn),-3.2,42.9*,4.5
COc1ccccc1N1CCN(S(=O)(=O)c2cn(C)c(=O)n(C)c2=O)CC1,2.7,-0.2,-6.0
